Assay results reported in PubChem BioAssay (NCATS).
Several values for one entry are separate records, joined by “and”; a condition that tells them apart may be missing. Equal entries are not always repeated. Results filed as inconclusive are left out. Some structures have more than one record in an assay (separate samples or runs), and their calls can disagree. Unmarked numbers belong to inactive results. Activity calls are given as the source filed them. Calls follow the shape of the dose curve; as a rule, active = well fitted activation curve with a large enough effect; inconclusive = small, poorly fitted or top-dose-only effect; inactive = flat fitted curve, though single readings scatter.

Assay: qHTS assay for environmental chemicals that activate the Aryl hydrocarbon Receptor (AhR) signaling pathway (AID 651777); also: nearly all actives have a fitted effect of over 15% in size; as to activation: % of control where 0% means no effect
Details: 1A2-DRE human hepatoma cells, luciferase, 24 h; activation: active compounds read high
From the text: National Center for Advancing Translational Sciences [NCATS]
NIH Chemical Genomics Center [NCGC]
U.S. Environmental Protection Agency [EPA]
National Institutes of Environmental Health Sciences [NIEHS]
National Toxicology Program [NTP]
The Aryl hydrocarbon Receptor (AhR) plays a critical role in the development of cancer or neoplasm and its formation is most likely due to genetic mutations and the influence of environment. Exposure to environmental pollutants such as polycyclic aromatic hydrocarbons (PAH), their halogenated derivatives and heterocyclic amines causes the induction of phase I and II enzymes. The transcriptional activation of CYP1A2 is directly regulated by AhR.
A cell based assay (1A2-DRE cells, developed by Puracyp, Inc., CA) was used to assess the activation of AhR. Human hepatoma cells were stably transfected with the dioxin response element (DRE) and CYP1A2 promoter fused to a luciferase gene. Increased luciferase activity can be used to identify the compounds that cause the induction of CYP1A2 and AhR activation.
1,200 cells in 5 uL/well were dispensed into white wall/solid bottom 1536-well plates using a Multidrop Combi (Thermo Scientific) dispenser. Following transfer of 23 nL compound or DMSO vehicle by a pin tool, the plates were incubated 24 hr at 37 C and 5% CO2. 5 ul One-Glo (Promega) was then added to each well and following 30 min incubation at room temperature, luciferase activity was quantified on a ViewLux CCD-based plate reader.
Potency is read from the fitted curve at half-maximal effect.

Compound | Potency | activation
c1ccc2occc2c1 | 1.26 mM (active) and 25.1 µM (active) | 2.4%
CCCC(=O)c1cc(O)c(O)cc1O | – | -2.11%
OCc1c[nH]c2ccccc12 | – | 2.25%
CCCCCCCCCCCCCCCC[n+]1ccccc1 | – | 5.1%
Oc1ccccc1 | – | -1.73% and 0.212% and 0.333%
O=C(Oc1ccccc1)c1ccccc1O | – | -0.0038% and 1.61%
O=C(c1ccccc1)c1ccccc1 | – | -0.735% and 18.8%
CC(C)(C)c1ccc(O)c(O)c1 | – | 7.39% and 2.07%
COC(=O)c1c(Cl)c(Cl)c(C(=O)OC)c(Cl)c1Cl | – | 0.102%
Cc1cc(C(C)(C)C)c(O)c(C(C)(C)C)c1 | – | 0.771% and -0.0452%
Cc1ncc(CO)c(CO)c1O | – | -1.88%
C1=CC2C3C=CC(C3)C2C1 (stereo unspecified) | – | 0.971%
CCN(CC)CCOc1ccc(/C(=C(\Cl)c2ccccc2)c2ccccc2)cc1 | – | -0.728%
CC(=O)OC/C=C(C)/C=C/C=C(C)/C=C/C1=C(C)CCCC1(C)C | – | -0.036% and -0.475%
CC(C)(c1ccc(O)cc1)c1ccc(O)cc1 | – | 3.05% and 4.15% and 3.72%
COc1cc(C=O)ccc1O | – | 2.04% and 0.0367%
O=C(NO)c1ccccc1 | – | -0.612%
CCCCCCCCCCCC[N+](C)(C)Cc1ccccc1 | – | -1.52%
CN1C(=O)c2ccccc2C1=O | – | 1.05%
CC(C)C(C)(C)C(C)(C)C(C)(C)S | – | 1.1% and 1.7%
